Measured values published in PubChem BioAssay (NCATS).
Several values for one entry are separate records, joined by “and”; a condition that tells them apart may be missing. Identical values can stand only once. Inconclusive results are not listed. Activity calls are given as the source filed them. Unless noted, the call rests on the fitted dose curve.

Legend:
[1] = target: Estrogen receptor (Homo sapiens) (UniProt P03372); assay: qHTS assay for small molecule agonists of estrogen receptor alpha signaling (AID 588514);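 further: 0% = vehicle only and 100% = reference agonist; nearly all actives have a fitted effect of over 70% in size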
In short: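 Read-out: CCF4 fluorescence from a beta-lactamase reporter in ER-alpha-UAS-bla HEK 293 cells after 18 hrs of compound exposure at 37 C. Normalized to 20 nM 17-beta-estradiol (100%) and DMSO (0%).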

[2] = target: Glucocorticoid receptor (Homo sapiens) (UniProt P04150); assay: qHTS assay for small molecule agonists of glucocorticoid receptor signaling (AID 588532; active means well fitted curve in the direction sought with a large enough effect in the signal ratio, with a control signal flat; the % refers to the signal ratio;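 further: 100% = dexamethasone at 0.1 µM and 0% = DMSO only wells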); details: HeLa MMTV-bla, beta-lactamase ratio, agonist, 18 h; activation: hits give high values, percent of dexamethasone control, DMSO zero
In short: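 Titration series, up to 92 uM, applied to GRE-bla HeLa cells for 18 h at 37 C. Detection by CCF4 FRET substrate after 2 h at RT.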

[3] = target: Peroxisome proliferator-activated receptor gamma (Homo sapiens) (UniProt P37231); assay: qHTS assay for small molecule agonists of peroxisome proliferator-activated receptor gamma signaling (AID 588536; active means well fitted curve in the direction sought with a large enough effect in the signal ratio, with a control signal flat, not every such curve was filed as active; the % refers to the signal ratio;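 further: 0% = DMSO basal wells and 100% = rosiglitazone at 2 µM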)
In short: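 Compound treatment: 16 h, 37 C, HEK293 GeneBLAzer cells. Detection: CCF4, 2 h RT. Values: Hill-fit EC50, efficacy as % of 2 uM rosiglitazone.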

[4] = qHTS assay for small molecule activators of the nuclear factor-kappa B (NF-kB) signaling pathway (AID 651749; active means well fitted activation curve with a large enough effect in the signal ratio; the % refers to the signal ratio; further: series mostly up to about 77 µM; % of control where 0% means no effect); details: NF-kB-bla ME-180 cells, beta-lactamase FRET ratio, 16 h; activation: hits give high values
In short: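 Beta-lactamase reporter expression, controlled by NF-kB response elements in ME-180 cells, was quantified fluorometrically via FRET disruption; cells at 2,000/well had been incubated with 23 nL test compound for 16 hr.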

[5] = target: Androgen receptor (Homo sapiens) (UniProt P10275); assay: qHTS assay for small molecule agonists of androgen receptor signaling (AID 588515; active means well fitted curve in the direction sought with a large enough effect in the signal ratio, with a control signal flat; the % refers to the signal ratio; further: on the % scale 0 is the no-effect control and ±100 the full control effect); details: AR-UAS-bla HEK293, beta-lactamase ratio, agonist 16 h; hits give high values
In short: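 Stimulation of an AR-responsive β-lactamase reporter in GripTite HEK293 cells was measured after 16 h compound exposure at 37 °C, via CCF4 fluorescence after 2 h RT. EC50 from Hill fits, normalized to R1881 at 30 nM.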

[6] = target: Androgen receptor (Homo sapiens) (UniProt P10275); assay: qHTS assay for small molecule antagonists of androgen receptor signaling (AID 588516; active means well fitted curve in the direction sought with a large enough effect in the signal ratio, with a control signal flat, not every such curve was filed as active; the % refers to the signal ratio; further: on the % scale 0 is the no-effect control and ±100 the full control effect)
In short: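 AR-UAS-bla GripTite HEK 293 cells (2000/well) treated with compound titrations plus 10 nM R1881 for 16 h at 37C. Beta-lactamase read by CCF4 FRET (460/530 nm); IC50 from Hill fits, normalized to R1881 and DMSO control wells.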

[7] = qHTS assay for small molecule agonists of the antioxidant response element (ARE) signaling pathway (AID 651741; active means well fitted activation curve with a large enough effect in the signal ratio; the % refers to the signal ratio; further: potency means the concentration at half of the fitted maximal effect; on activation: % of control where 0% means no effect)
In short: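 Beta-lactamase reporter expression driven by the antioxidant response element in HepG2 cells was detected by fluorescence with LiveBLAzer B/G FRET substrate (2 h, room temperature) following 16 h compound treatment at 37 C.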

[8] = target: Peroxisome proliferator-activated receptor delta (Homo sapiens) (UniProt Q03181); assay: qHTS assay for small molecule antagonists of peroxisome proliferator-activated receptor delta signaling (AID 588535; active means well fitted inhibition curve with a large enough effect in the signal ratio, with a control signal flat, not every such curve was filed as active; the % refers to the signal ratio)
In short: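 Compounds tested in titration on PPAR-delta-UAS-bla HEK293T cells grown in charcoal/dextran-stripped serum (2%); beta-lactamase activity read via CCF4 emission at 460 and 530 nm.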

[9] = target: Peroxisome proliferator-activated receptor gamma (Homo sapiens) (UniProt P37231); assay: qHTS assay for small molecule antagonists of peroxisome proliferator-activated receptor gamma signaling (AID 588537; active means well fitted inhibition curve with a large enough effect in the signal ratio, with a control signal flat, not every such curve was filed as active; the % refers to the signal ratio;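 further: reporter cells co-stimulated with 50 nM rosiglitazone agonist during compound treatment; % of control where 0% means no effect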)
In short: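 HEK293 cells, PPAR-gamma-UAS-bla, 3000/well. Pre-incubation 6-6.5 h, 37 C. Compound titration with rosiglitazone 50 nM final, 16 h. CCF4 dye, 2 h RT, dual-emission fluorescence.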

[10] = qHTS assay for small molecule activators of the human pregnane X receptor (PXR) signaling pathway (AID 720659; call rule not given here; further: 0% is about no effect)
[11] = target: Bile acid receptor (Homo sapiens) (UniProt Q96RI1); assay: qHTS assay for small molecule antagonists of farnesoid X receptor signaling (AID 588526); further: on the % scale 0 is the no-effect control and ±100 the full control effect
In short: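 Concentration-response titrations were fitted to the Hill equation for half-maximal inhibition and maximal response, with data normalised to 50 uM chenodeoxycholic acid and DMSO control wells. Cells: FXR-UAS-bla HEK293T, dialyzed FBS.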

Bile acid receptor (Homo sapiens), sequence (Q96RI1 whole entry, looked up): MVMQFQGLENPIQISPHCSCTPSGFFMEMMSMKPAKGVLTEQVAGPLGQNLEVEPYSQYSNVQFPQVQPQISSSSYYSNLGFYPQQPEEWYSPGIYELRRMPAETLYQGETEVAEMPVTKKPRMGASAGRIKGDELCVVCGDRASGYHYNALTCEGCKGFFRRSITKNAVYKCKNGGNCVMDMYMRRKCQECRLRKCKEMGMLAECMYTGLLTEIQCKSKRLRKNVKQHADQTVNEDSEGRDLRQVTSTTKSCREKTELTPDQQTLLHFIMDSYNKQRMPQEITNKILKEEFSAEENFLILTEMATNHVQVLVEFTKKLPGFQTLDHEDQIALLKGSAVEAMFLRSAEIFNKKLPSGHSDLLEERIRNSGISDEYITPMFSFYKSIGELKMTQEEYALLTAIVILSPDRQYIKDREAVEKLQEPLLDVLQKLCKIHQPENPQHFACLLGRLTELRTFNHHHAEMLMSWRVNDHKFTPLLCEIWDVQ
Peroxisome proliferator-activated receptor gamma (Homo sapiens), sequence (P37231 whole entry, looked up): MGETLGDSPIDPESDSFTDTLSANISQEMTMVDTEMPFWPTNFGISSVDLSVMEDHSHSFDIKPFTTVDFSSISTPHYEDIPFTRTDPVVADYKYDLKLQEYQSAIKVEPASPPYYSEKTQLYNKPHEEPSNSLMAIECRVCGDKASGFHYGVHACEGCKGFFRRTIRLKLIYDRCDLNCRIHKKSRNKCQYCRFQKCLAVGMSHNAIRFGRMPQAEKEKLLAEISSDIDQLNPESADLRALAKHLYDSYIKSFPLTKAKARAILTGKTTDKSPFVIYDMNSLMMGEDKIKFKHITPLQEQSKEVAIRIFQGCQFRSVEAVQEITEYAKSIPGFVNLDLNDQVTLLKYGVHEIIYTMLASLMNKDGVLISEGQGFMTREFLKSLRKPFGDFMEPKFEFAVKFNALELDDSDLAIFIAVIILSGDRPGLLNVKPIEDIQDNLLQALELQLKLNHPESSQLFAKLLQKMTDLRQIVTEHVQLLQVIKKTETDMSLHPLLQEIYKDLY
Peroxisome proliferator-activated receptor delta (Homo sapiens), sequence (Q03181 whole entry, looked up): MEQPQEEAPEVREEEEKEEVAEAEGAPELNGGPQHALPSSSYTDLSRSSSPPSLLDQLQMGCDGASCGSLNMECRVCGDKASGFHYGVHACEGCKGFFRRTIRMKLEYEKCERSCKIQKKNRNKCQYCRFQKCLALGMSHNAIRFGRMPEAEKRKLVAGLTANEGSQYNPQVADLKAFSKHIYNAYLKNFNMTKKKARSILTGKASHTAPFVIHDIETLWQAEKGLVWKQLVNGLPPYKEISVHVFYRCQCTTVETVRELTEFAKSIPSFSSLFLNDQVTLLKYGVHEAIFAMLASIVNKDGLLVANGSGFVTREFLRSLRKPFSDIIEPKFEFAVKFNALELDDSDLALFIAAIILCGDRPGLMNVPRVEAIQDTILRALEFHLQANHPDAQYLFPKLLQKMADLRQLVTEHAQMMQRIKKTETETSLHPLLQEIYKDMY
Estrogen receptor (Homo sapiens), sequence (P03372 whole entry, looked up): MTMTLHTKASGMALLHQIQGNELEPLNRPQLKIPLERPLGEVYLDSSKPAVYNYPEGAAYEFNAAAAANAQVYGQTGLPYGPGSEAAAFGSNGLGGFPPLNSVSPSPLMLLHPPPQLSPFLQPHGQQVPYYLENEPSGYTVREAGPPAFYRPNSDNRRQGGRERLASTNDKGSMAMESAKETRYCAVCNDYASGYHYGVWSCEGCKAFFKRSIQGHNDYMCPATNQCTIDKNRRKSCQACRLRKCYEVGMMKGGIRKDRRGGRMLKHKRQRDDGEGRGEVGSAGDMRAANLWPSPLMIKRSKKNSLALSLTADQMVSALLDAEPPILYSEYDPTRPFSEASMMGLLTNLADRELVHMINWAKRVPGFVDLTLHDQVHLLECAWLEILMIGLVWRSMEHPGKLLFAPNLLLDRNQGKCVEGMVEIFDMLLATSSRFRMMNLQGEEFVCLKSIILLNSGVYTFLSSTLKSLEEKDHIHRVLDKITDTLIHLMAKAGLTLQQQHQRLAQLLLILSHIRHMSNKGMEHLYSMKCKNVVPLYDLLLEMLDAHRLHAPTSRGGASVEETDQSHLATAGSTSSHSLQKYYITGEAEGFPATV
Glucocorticoid receptor (Homo sapiens), sequence (P04150 whole entry, looked up): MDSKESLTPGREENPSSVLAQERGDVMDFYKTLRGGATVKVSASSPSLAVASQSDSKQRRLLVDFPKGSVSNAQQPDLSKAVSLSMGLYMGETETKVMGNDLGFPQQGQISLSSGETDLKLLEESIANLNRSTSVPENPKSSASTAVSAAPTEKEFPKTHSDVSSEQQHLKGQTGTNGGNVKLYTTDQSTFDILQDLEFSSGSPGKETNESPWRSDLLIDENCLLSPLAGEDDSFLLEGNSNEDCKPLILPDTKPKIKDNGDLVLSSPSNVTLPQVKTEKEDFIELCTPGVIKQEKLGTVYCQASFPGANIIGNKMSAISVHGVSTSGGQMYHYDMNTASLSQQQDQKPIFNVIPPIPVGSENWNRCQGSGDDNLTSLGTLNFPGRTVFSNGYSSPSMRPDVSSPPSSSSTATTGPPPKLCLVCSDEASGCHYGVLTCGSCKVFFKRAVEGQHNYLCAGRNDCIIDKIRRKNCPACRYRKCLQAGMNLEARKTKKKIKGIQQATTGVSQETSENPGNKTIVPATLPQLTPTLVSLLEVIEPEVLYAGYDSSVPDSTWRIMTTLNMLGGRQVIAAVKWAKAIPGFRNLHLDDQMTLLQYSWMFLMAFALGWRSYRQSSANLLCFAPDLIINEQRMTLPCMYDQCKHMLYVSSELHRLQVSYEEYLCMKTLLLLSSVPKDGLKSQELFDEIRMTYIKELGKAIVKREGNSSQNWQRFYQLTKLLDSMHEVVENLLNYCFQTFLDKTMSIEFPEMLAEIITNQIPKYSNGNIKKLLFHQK
Androgen receptor (Homo sapiens), sequence (P10275 whole entry, looked up): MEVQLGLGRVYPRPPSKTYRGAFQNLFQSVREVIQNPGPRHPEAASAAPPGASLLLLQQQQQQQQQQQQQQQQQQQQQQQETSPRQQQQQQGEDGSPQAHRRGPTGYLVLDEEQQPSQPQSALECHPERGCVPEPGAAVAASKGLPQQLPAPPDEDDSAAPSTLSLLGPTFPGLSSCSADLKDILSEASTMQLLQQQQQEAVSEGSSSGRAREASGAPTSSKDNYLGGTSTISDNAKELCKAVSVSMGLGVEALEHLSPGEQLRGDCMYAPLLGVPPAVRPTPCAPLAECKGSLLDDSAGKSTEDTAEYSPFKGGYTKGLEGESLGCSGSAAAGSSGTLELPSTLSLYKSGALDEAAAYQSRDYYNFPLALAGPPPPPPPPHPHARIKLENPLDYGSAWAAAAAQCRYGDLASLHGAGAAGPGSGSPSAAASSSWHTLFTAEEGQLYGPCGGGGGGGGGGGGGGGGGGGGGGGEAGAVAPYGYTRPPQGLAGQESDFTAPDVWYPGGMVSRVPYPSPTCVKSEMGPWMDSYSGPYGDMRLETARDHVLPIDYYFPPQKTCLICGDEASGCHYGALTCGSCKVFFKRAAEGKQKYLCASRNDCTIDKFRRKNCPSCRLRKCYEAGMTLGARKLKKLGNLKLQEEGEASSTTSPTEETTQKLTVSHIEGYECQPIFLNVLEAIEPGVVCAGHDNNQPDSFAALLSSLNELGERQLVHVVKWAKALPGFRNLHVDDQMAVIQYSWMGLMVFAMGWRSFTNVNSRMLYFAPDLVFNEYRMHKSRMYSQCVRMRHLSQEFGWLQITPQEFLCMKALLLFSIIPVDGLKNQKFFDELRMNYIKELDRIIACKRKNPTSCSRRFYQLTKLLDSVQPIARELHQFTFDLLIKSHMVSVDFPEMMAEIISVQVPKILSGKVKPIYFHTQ

CON(C)C(=O)Nc1ccc(Cl)c(Cl)c1
inactive: Potency [1] | activation [2] -2.11% | Potency [3] | activation [4] -2.01%

COc1ccc(/C(=C/C(=O)N2CCOCC2)c2ccc(Cl)cc2)cc1OC
inactive: activation [5] -2.83% | Potency [6] | Potency [7] | activation [4] -1.84%

COC(=O)N(C(=O)N1COC2(C(=O)OC)Cc3cc(Cl)ccc3C2=N1)c1ccc(OC(F)(F)F)cc1 (stereo not given)
inactive: Potency [1] | activation [2] 17.1%

CNC(=O)Oc1cc(C)c(SC)c(C)c1
active: Potency [7] 27.3 µM
inactive: activation [5] 1.32% | Potency [6] | activation [2] 13.5% | Potency [8] | Potency [3] | activation [4] -0.568%

CCC[CH2][Sn](=[O])[CH2]CCC
inactive: activation [5] 0.348% | Potency [6] | activation [2] -3.35% | Potency [8] | Potency [3] | Potency [9] | Potency [7] | activation [4] -1.97% | outcome [10]

C=C(C)C(=O)OCC(CC)CCCC (stereo not given)
inactive: Potency [1] | activation [2] -12.2% | Potency [3] | Potency [7] | activation [4] -0.248% | outcome [10]

CC1(C)[C@H](C=C(Cl)Cl)[C@H]1C(=O)O[C@H](C#N)c1ccc(F)c(Oc2ccccc2)c1
inactive: Potency [1] | activation [2] -0.69% and -0.284% | Potency [3] | Potency [9]

ClC1=C(Cl)[C@@]2(Cl)[C@H]3C[C@@H](Cl)[C@H](Cl)[C@H]3[C@@]1(Cl)C2(Cl)Cl
active: Potency [7] 24.3 µM
inactive: activation [5] -0.104% | Potency [6] | activation [2] -9.73%

ClC1=C(Cl)C2(Cl)C3C4OC4C(Cl)C3C1(Cl)C2(Cl)Cl (stereo not given)
inactive: Potency [1] | Potency [8] | Potency [3] | Potency [9] | activation [4] 4.48%

Cc1cc(Cl)ccc1O[C@H](C)C(=O)O
inactive: Potency [1] | Potency [9] | activation [4] 0.599% | outcome [10]

CCNc1nc(NC(C)C)nc(SC)n1
inactive: activation [5] -1.4% | Potency [6] | Potency [3] | Potency [9] | Potency [7] | activation [4] -1.51%

O=C1C=CC(=O)c2ccccc21
active: Potency [7] 54.5 µM
inactive: activation [5] 0.338% | Potency [11] | activation [2] 0.432% | Potency [8] | Potency [3] | Potency [9] | activation [4] -1.33% | outcome [10]

Cc1ccccc1CO[C@@H]1C[C@@]2(C(C)C)CC[C@]1(C)O2
inactive: activation [5] -0.477% | Potency [6] | Potency [8] | Potency [3] | Potency [7] | activation [4] -3.81%

O=C(NC(=O)c1c(F)cccc1F)Nc1cc(Cl)c(OC(F)(F)C(F)C(F)(F)F)c(Cl)c1F (stereo not given)
active: Potency [7] 30.6 µM
inactive: activation [5] -3.76% | Potency [6] | Potency [11] | Potency [8] | activation [4] 4.04%

CC(C)[C@@H](Nc1ccc(C(F)(F)F)cc1Cl)C(=O)OC(C#N)c1cccc(Oc2ccccc2)c1 (stereo not given in full)
inactive: Potency [1] | activation [2] -3.97%

C[N+]1(C)CCCCC1
inactive: activation [5] 4.04% | Potency [6] | Potency [3] | Potency [9] | activation [4] 0.391% | outcome [10]

CNC(=O)N(C)c1nc2ccccc2s1
active: Potency [7] 27.3 µM
inactive: activation [5] -11.3% | Potency [11] | Potency [3] | activation [4] 0.981%

O=C(Nc1ccccc1)Nc1ccnc(Cl)c1
inactive: activation [5] 10.1% | Potency [6] | Potency [11] | Potency [9] | activation [4] -0.762%

CNP(=O)(OC)Oc1ccc(C(C)(C)C)cc1Cl (stereo not given)
active: Potency [7] 61.1 µM
inactive: Potency [1] | activation [2] 0.207% | Potency [8] | activation [4] 1.2%

CN/C(=N\[N+](=O)[O-])NCc1cnc(Cl)s1
inactive: Potency [1] | Potency [3] | Potency [9] | outcome [10]

Brc1ccc(Oc2ccccc2)cc1
inactive: Potency [1] | activation [2] 1.51% | Potency [8] | Potency [3] | activation [4] -2.79% | outcome [10]

CCOP(=S)(OCC)SCCl
inactive: activation [5] 5.88% | Potency [6] | activation [2] 12.1% | Potency [3] | Potency [7] | activation [4] -1.72% | outcome [10]

Cc1nn(-c2cc(NS(C)(=O)=O)c(Cl)cc2Cl)c(=O)n1C(F)F
inactive: activation [5] -3.3% | Potency [6] | Potency [8] | Potency [3] | Potency [9] | Potency [7]

CC1(C)[C@H](C(=O)O[C@H](C#N)c2cccc(Oc3ccccc3)c2)[C@@H]1C=C(Br)Br
inactive: activation [5] -5.24% | Potency [6] | Potency [8]

N#CC(CCc1ccc(Cl)cc1)(Cn1cncn1)c1ccccc1 (stereo not given)
inactive: Potency [1] | activation [2] -4.45% | activation [4] 2.24%
active: Potency [7] 68.6 µM

Cc1[nH]c(=O)n(C(C)(C)C)c(=O)c1Cl
inactive: activation [5] 0.796% | Potency [6] | Potency [11] | Potency [3] | Potency [9] | activation [4] -0.578% | outcome [10]

N#Cc1cc(I)c(O)c(I)c1
inactive: activation [5] 6.03% | Potency [6] | Potency [8] | outcome [10]
active: Potency [7] 30.6 µM

Cn1c(-c2ccccc2)cc(-c2ccccc2)[n+]1C
inactive: Potency [1] | activation [2] -9.09% | Potency [3] | Potency [9]
